In the library only some 28% were active in any assay of this set; here they are far more common.
D1 mod: D1 dopamine receptor (human) allosteric modulation; P21728; 58,000 tested, 5.9% active; HEK293 D1, CRE-luciferase, dopamine EC30 potentiation; actives deviate in either direction; B-score at 10 µM;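 active = luminescence count or its row- and column-corrected plate score outside the 99.7% band of the plate's sample wells, on either side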
hDAT+cocaine: changed human dopamine transporter uptake under cocaine IC80; LLC-PK1 hDAT cells, [14C]-dopamine uptake with cocaine IC80; actives deviate in either direction; 110,000 tested, 1.3% active; Q01959; AID 449768; B-score at 10 µM;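 active = Z score or B-score, a plate-position-corrected score, falls beyond the plate's 99.7% confidence bounds, in either direction; inactive = both scores lie inside the 99.7% bounds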;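 note: scored against the spread of the other compound wells on the same plate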
CYP2C19 inh: inhibitors of human CYP2C19; P33261; 96,000 tested, 21% active; CYP2C19 Supersomes, luciferin-H EGE luminescence, 30 min; inhibition, % at 5 µM; AID 778;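 active = CYP2C19 inhibition above a set limit at 5 µM in the primary screen, cut at about 50% in these data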;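 note: plate controls were negative control wells for no effect and 2.5 mM tranylcypromine positive control for full effect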
Target sequence (P33261 whole entry, looked up): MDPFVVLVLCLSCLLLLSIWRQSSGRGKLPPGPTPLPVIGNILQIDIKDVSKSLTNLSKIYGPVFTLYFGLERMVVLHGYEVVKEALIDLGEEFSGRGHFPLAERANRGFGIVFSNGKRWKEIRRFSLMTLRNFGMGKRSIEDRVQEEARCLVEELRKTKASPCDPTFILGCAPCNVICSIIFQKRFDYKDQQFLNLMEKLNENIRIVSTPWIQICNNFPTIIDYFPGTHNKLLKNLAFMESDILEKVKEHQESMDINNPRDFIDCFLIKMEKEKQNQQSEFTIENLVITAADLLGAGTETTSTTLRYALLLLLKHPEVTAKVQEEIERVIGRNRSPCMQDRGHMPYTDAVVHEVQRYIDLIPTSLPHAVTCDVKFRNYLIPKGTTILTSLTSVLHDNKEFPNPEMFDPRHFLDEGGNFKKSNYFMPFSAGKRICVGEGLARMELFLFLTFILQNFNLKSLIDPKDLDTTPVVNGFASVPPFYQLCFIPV
CYP2C9 activ: increases human cytochrome P450 2C9 activity | P11712 | recombinant CYP2C9, luciferin-H conversion, luminescence; active compounds read high; factor 1 = untreated enzyme, 0 = blocked | activation factor at 5 µM | 96,000 tested, 1.4% active | AID 1024;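 active = activation factor of 2 or more for CYP2C9 at a 5 µM dose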;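 note: 0 = sulfaphenazole-blocked wells and 1 = vehicle-only wells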
CYP2C9 inhib: inhibitors of human CYP2C9. inhibition, % at 5 µM. 96,000 tested, 20% active. P11712. CYP2C9 Supersomes, luciferin-H conversion, luminescence;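 active = blocking of liver enzyme CYP2C9 beyond about 50% at 5 µM, limit read from the data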
CYP2C19 activ: increases human CYP2C19 enzyme activity | recombinant CYP2C19, luciferin-H EGE luminescence; active compounds read high; 0 = fully inhibited enzyme, 1 = untreated enzyme | activation factor at 5 µM | 96,000 tested, under 10 active | AID 1025;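 active = activation factor of at least 2 at 5 µM in the primary screen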;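 note: 0 = wells with 2.5 mM tranylcypromine and 1 = vehicle-only wells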
* marks the source's active call; other numbers are inactive results.

COc1ccccc1N1CCN(C(c2cccs2)C(C)NC(=O)c2cccs2)CC1 (stereo not drawn) was read as hDAT+cocaine 0.4.
Screening CC(CN(C(N)=O)c1ccccc1O)C(=O)O (stereo not drawn) returned hDAT+cocaine -0.0092, CYP2C19 inh -18, CYP2C9 activ 1.4, CYP2C9 inhib -38 and CYP2C19 activ 1.2.
`Cc1ccc(C(=O)/C=C/c2ccc3c(c2)OCO3)o1` gave hDAT+cocaine 0.013, CYP2C19 inh 54*, CYP2C9 activ 0.7, CYP2C9 inhib 34 and CYP2C19 activ 0.5.
CC(/C=N/NC(=O)c1ccc(Br)cc1)=C\c1ccccc1 was read as hDAT+cocaine 0.4, CYP2C19 inh -1, CYP2C9 activ 0.7, CYP2C9 inhib 30 and CYP2C19 activ 1.
COc1cc(-c2nc(-c3ccc4c(c3)-c3ccccc3S4(=O)=O)c(-c3ccccc3)[nH]2)cc(OC)c1O was read as hDAT+cocaine -0.39, CYP2C19 inh 79*, CYP2C9 activ 0.2, CYP2C9 inhib 78* and CYP2C19 activ 0.2.
For Cc1cccc(-n2c(Cn3nc(C)c([N+](=O)[O-])c3C)n[nH]c2=S)c1 the results were hDAT+cocaine -0.14, CYP2C19 inh 7, CYP2C9 activ 1, CYP2C9 inhib -3 and CYP2C19 activ 0.9.
For CCOC(=O)c1cccc(NC(=O)CN(c2ccc(C)cc2)S(=O)(=O)c2c(C)n[nH]c2C)c1 the results were D1 mod 0.28, hDAT+cocaine 1.3, CYP2C19 inh 61*, CYP2C9 activ 0.2, CYP2C9 inhib 82* and CYP2C19 activ 0.4.
N#CC1=C(N)N(c2ccc(Oc3ccccc3)cc2)C(=O)C1 was read as D1 mod 0.21, hDAT+cocaine 0.0048, CYP2C19 inh 46, CYP2C9 activ 0.5, CYP2C9 inhib 52* and CYP2C19 activ 0.5.
Screening Nc1nc(SCc2nc(-c3ccccc3)no2)[nH]c(=O)c1-c1ccccc1 returned CYP2C19 inh 73*, CYP2C9 activ 0.2, CYP2C9 inhib 82* and CYP2C19 activ 0.3.
For CCSc1nnc(NC(=O)C(C)(C(F)(F)F)C(F)(F)F)s1 the results were hDAT+cocaine -0.63, CYP2C19 inh -6, CYP2C9 activ 0.2, CYP2C9 inhib 75* and CYP2C19 activ 1.1.
Screening Cc1ccc(NC(=O)c2ccc(OC(=O)CCN3C(=O)c4ccccc4C3=O)cc2)cc1 returned hDAT+cocaine 1.2, CYP2C19 inh 5, CYP2C9 activ 1.2, CYP2C9 inhib -16 and CYP2C19 activ 0.9.
Screening CCC(=O)NCCc1cc2cc(C)c(C)cc2[nH]c1=O returned D1 mod -0.36, CYP2C19 inh -8, CYP2C9 activ 1.2, CYP2C9 inhib -18 and CYP2C19 activ 1.1.
Screening O=C(c1cccc(Br)c1)N1CCN(C(=O)c2cccc(Br)c2)CC1 returned hDAT+cocaine 2.2*.
Screening CC(C)=CCCC1=CCC(/C(C)=N/NC(N)=O)CC1 (stereo not drawn) returned hDAT+cocaine 0.27, CYP2C19 inh 26, CYP2C9 activ 0.8, CYP2C9 inhib 19 and CYP2C19 activ 0.7.
Screening O=C(CSc1nnc(-c2ccco2)o1)NC(=O)Cc1ccccc1 returned D1 mod -0.58, hDAT+cocaine -0.27, CYP2C19 inh 12, CYP2C9 activ 1, CYP2C9 inhib 3 and CYP2C19 activ 0.9.
CC1=C(C(=O)OC(C)C)C(c2ccc(Br)s2)NC(=O)N1 (stereo not drawn) was read as hDAT+cocaine 0.068, CYP2C19 inh 82*, CYP2C9 activ 0.7, CYP2C9 inhib 33 and CYP2C19 activ 0.2.
For COCCOC(=O)C1=C(C)N(Cc2ccccc2)C(=O)NC1c1cccc(OC)c1OC (stereo not drawn) the results were D1 mod -0.14, hDAT+cocaine 0.21, CYP2C19 inh 99*, CYP2C9 activ 0.1, CYP2C9 inhib 90* and CYP2C19 activ 0.
COc1cccc(NC(=O)CCNC(=O)Cn2ccc3ccccc3c2=O)c1 was read as hDAT+cocaine -0.0039, CYP2C19 inh 35, CYP2C9 activ 0.3, CYP2C9 inhib 71* and CYP2C19 activ 0.7.
`Cc1ccc(CCNC(=O)C2CCC(=O)N2C(C)C)cc1` (stereo not drawn) gave D1 mod -0.17, hDAT+cocaine -0.56, CYP2C19 inh -8, CYP2C9 activ 1.2, CYP2C9 inhib -19 and CYP2C19 activ 1.1.
CN(CCCNC(=O)c1cccc(N2CCCC2=O)c1)c1ccccc1 was read as hDAT+cocaine 2.5.
For Cc1occc1C(=O)NCCc1cccc(Cl)c1 the results were hDAT+cocaine 1.3, CYP2C19 inh 92*, CYP2C9 activ 0.4, CYP2C9 inhib 64* and CYP2C19 activ 0.1.
`Clc1ccc(OCCSc2nnnn2C2CCCCC2)cc1` gave hDAT+cocaine 0.05, CYP2C19 inh -12, CYP2C9 activ 1.1, CYP2C9 inhib -9 and CYP2C19 activ 1.1.
For Cc1cccc(NC(=O)CSc2nnc(C)n2Cc2ccccc2)c1 the results were hDAT+cocaine 0.81, CYP2C19 inh 59*, CYP2C9 activ 1, CYP2C9 inhib -5 and CYP2C19 activ 0.4.
For CCOCC(=O)Nc1cc(C(=O)OC)ccc1C(=O)OC the results were D1 mod 0.065, hDAT+cocaine -0.077, CYP2C19 inh 29, CYP2C9 activ 0.7, CYP2C9 inhib 27 and CYP2C19 activ 0.7.
O=C(NCCO)c1scc2c1OCCO2 was read as D1 mod 0.2, hDAT+cocaine -0.81, CYP2C19 inh -8, CYP2C9 activ 1.2, CYP2C9 inhib -17 and CYP2C19 activ 1.1.
`COc1ccc(C)cc1NC(=O)CNC(=O)Cn1ccc2ccccc2c1=O` gave D1 mod 0.28 and hDAT+cocaine -9*.
Screening CC(C)[C@H](NC(=O)NCc1ccco1)C(=O)O returned D1 mod 0.12, hDAT+cocaine 1.7, CYP2C19 inh 4, CYP2C9 activ 1, CYP2C9 inhib 3 and CYP2C19 activ 1.
`Cc1noc(C)c1CSc1nnc2cc(C)c3ccccc3n12` gave D1 mod -0.0077, hDAT+cocaine 0.25, CYP2C19 inh 34, CYP2C9 activ 0.9, CYP2C9 inhib 13 and CYP2C19 activ 0.7.
O=[N+]([O-])c1cc(-c2nnc(C34CC5CC(CC(C5)C3)C4)o2)cc([N+](=O)[O-])c1 was read as CYP2C19 inh -7, CYP2C9 activ 1.1, CYP2C9 inhib -8 and CYP2C19 activ 1.1.
N#CC1=C(N)SC(N)=C(C#N)C1c1cccc(Oc2ccccc2)c1 was read as D1 mod -1.4, hDAT+cocaine -1.6, CYP2C19 inh 42, CYP2C9 activ 0.1, CYP2C9 inhib 92* and CYP2C19 activ 0.6.
COc1cc(S(=O)(=O)NC(C)C)ccc1Cl was read as hDAT+cocaine -0.41, CYP2C19 inh 53*, CYP2C9 activ 2.5*, CYP2C9 inhib -154 and CYP2C19 activ 0.5.
For O=C1C(c2ccc(F)cc2)N(Cc2ccc3c(c2)OCO3)C(=O)CN1C1CCCCC1 (stereo not drawn) the results were D1 mod -0.36, hDAT+cocaine -0.44, CYP2C19 inh 19, CYP2C9 activ 0.7, CYP2C9 inhib 33 and CYP2C19 activ 0.8.
